# Experimental data from PubChem BioAssay AID585 (National Center for Advancing Translational Sciences (NCATS), 2007).
# Among all 71,000 compounds or so, about 1,300 (1.8%) were called active. The sample holds actives, similar compounds and a random draw of the others, so the mix is not that of the screen. A number with no mark means an inactive call. The call rests on the fitted dose curve.
# Target: Beta-lactamase (Escherichia coli (strain K12)) (UniProt P00811)
# Assay: Promiscuous and Specific Inhibitors of AmpC Beta-Lactamase (assay without detergent); on activity change, negative = inhibition: % of control where 0% means no effect
# Details: AmpC nitrocefin hydrolysis, absorbance 480 nm, no detergent; series mostly up to 28.7 µM; activity change, negative = inhibition: at the top concentration
# Protocol: NIH Molecular Libraries Screening Centers Network [MLSCN]
# NIH Chemical Genomics Center [NCGC]
# PI Name: Shoichet, Brian K.
# This aggregation profiling approach exploits the sensitivity of aggregate formation to detergent. Inhibition of b-lactamase is measured in the presence and absence of 0.01% Triton X-100. See Pubchem assay "Promiscuous and Specific Inhibitors of AmpC Beta-Lactamase (assay with detergent)" for related screen. Compounds that inhibit only in the absence of detergent are considered likely promiscuous aggregators.
# A screen of 1,030 compounds was performed in Brian Shoichet's lab in 96-well format. AmpC activity was measured by following the absorbance at 480 nm. Nitrocefin is a chromogenic substrate: while nitrocefin is yellow (lmax 390 nm), the product of its hydrolysis is red (lmax 486 nm, 17,000 M-1). AmpC beta lactamase was provided by Brian Shoichet and Brian Feng, UCSF.
# NCGC Assay Protocol Summary:
# 20 mM phosphate buffer, pH 7.0
# Triton X-100: No Detergent screen: 0.0001%, Detergent screen: 0.01%.
# Buffer in columns 3 and 4 as negative control (no enzyme).
# 5.3 nM AmpC in columns 1, 2, 5-48. Titration of UCSF compound 9 control (from 10 mM, then 1:2) pin-transferred to column 2. Column 1 is neutral (100% activity).
# Six uL of reagents were dispensed to 1536-well Greiner black clear bottom plates. Compounds and controls (23 nL) were transferred via Kalypsys PinTool. The plates were incubated for 15 min at room temperature, and then 2 uL of 800 uM solution of nitrocefin was added to start the reaction. The plates were immediately transferred to and read every 20 seconds for 4 min on ViewLux (Perkin-Elmer) High-throughput CCD imager using 480 nm absorbance protocol. During dispense, reagent bottles were kept submerged into 4 deg C water bath.
# Keywords: NIH Roadmap, MLSCN, MLI, MLSMR, qHTS, NCGC, AmpC Beta-Lactamase, Aggregation.
# Potency means the concentration at half of the fitted maximal effect.
# Sequence of Beta-lactamase (Escherichia coli (strain K12)) (P00811 whole entry, looked up): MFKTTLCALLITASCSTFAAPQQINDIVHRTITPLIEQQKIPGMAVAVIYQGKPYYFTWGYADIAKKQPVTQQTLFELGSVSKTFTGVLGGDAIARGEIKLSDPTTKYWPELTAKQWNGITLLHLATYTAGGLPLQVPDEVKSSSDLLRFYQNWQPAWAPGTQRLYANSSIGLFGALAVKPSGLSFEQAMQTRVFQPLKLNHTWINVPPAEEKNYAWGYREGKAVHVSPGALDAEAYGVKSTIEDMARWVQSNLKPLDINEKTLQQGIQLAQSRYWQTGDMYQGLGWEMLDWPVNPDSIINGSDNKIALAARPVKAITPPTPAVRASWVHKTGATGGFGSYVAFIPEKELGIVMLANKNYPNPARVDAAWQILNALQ
SMILES,"activity change, negative = inhibition",Potency
Cc1ccc(-c2nc(CS(=O)CC(=O)N3CCN(c4ncccn4)CC3)c(C)o2)cc1 (stereo not given),95.4%,
CCOC(=O)Cc1csc(NC(=O)CN(C)S(=O)(=O)c2ccc3c(c2)CCC(=O)N3)n1,,3.98 µM [single pt active] (active)
O=c1cc(Cn2nnc(-c3ccc(Cl)cc3)n2)nc2sccn12,40%,
COc1cccc(N2C(=O)C3CCCN3C2c2ccc(F)cc2)c1 (stereo not given),26.5%,
CS(=O)(=O)N1CCC2(CC1)CN(Cc1cc(C(F)(F)F)cc(C(F)(F)F)c1)C2,63%,
O=C(NCc1ccc2c(c1)OCO2)C1CCCN(S(=O)(=O)c2cccs2)C1 (stereo not given),,3.98 µM [single pt active] (active)
COc1cc2ccccc2cc1C(=O)Nc1ccc(S(=O)(=O)Nc2cc(C)on2)cc1,-17%,
Fc1ccc2nc(Nc3nc4c(s3)CCCC4)sc2c1,-20.6%,
Cc1ccc(C2CC(c3cccc(Br)c3)n3nc(N)nc3N2)cc1 (stereo not given),55.1%,
COc1ccccc1N1CCN(c2nc3ccccc3n3nnnc23)CC1,33.4%,
N#CCCN1CCN(S(=O)(=O)c2ccc(S(=O)(=O)NC3CCCCC3)cc2)CC1,67.1%,
Cc1ccc(C2CC(c3cccc(C)c3)n3nc(N)nc3N2)cc1 (stereo not given),,3.98 µM [single pt active] (active)
COc1ccc(-c2nc(CS(=O)CC(=O)N3CCC4(CC3)OCCO4)c(C)o2)cc1 (stereo not given),41.7%,
Fc1cccc(/C=N\N=C/c2cccc(F)c2)c1,11.7%,
CCOc1ccc(S(=O)(=O)n2ccnc2)c2ccccc12,,3.98 µM [single pt active] (active)
C=CCSc1nnc(Cn2c(=O)sc3ccccc32)n1C,,3.98 µM [single pt active] (active)
O=C(Cc1ccccc1)n1nc(-c2ccccc2)nc1NCc1ccco1,,3.98 µM [single pt active] (active)
CCOc1ccccc1N=C1NC(=O)CS1,-3.3%,
Cc1ccc(C(=O)NCC(=O)O)cc1S(=O)(=O)N1CCCCC1,-2%,
CCOC(=O)N1CCC(Nc2c(NCCCN3CCN(c4ccc(OC)cc4)CC3)c(=O)c2=O)CC1,45.6%,
CCn1c(=N)c(S(=O)(=O)c2ccc(F)cc2)cc2c(=O)n3ccccc3nc21,35.4%,
CC[N+](C)(CC)CCC[n+]1c(-c2ccccc2)c2cc(N)ccc2c2ccc(N)cc21,18.9% [at 12.8 µM],
Nc1nc2n(n1)C(c1ccco1)CC(c1ccc(Cl)c(Cl)c1)N2 (stereo not given),67.6%,
CC(C)c1nnc(NC(=O)C2CCCN2S(=O)(=O)c2ccc(Cl)cc2)s1 (stereo not given),10.4%,
O=C(C1CCN(S(=O)(=O)c2cnc[nH]2)CC1)N1CCN(Cc2ccc3c(c2)OCO3)CC1,19.4%,

SMILES,"activity change, negative = inhibition",Potency
Cc1ccc(OCC(=O)Nc2ccc(-c3nnc(-c4ccco4)o3)cc2)cc1,12.3%,
Cc1ccc(NC(=O)C2CCCN(S(=O)(=O)c3c(C)noc3C)C2)c(C)c1 (stereo not given),37.8%,
NC(=O)c1ccc(OC[C@H](O)CN2CC=C(c3ccc(F)cc3)CC2)cc1,3.7%,
Cc1ccccc1S(=O)(=O)Cc1ccc(C(=O)NCCN2CCCCC2C)o1 (stereo not given),0.5%,
Cn1c(C(=O)NCCc2ccsc2)cc2c(=O)n(C)c3ccccc3c21,56.6%,
CCOC(=O)N1CCN(C(=O)c2cc3c(-c4ccc(Cl)cc4)nn(C)c3s2)CC1,,2.51 µM [single pt active] (active)
COC(=O)c1c(NC(=O)CSc2nc3c(c(=O)n(C)c(=O)n3C)n2C(C)C)sc(C)c1C,27.8%,
Cc1ccc(C(=O)OCC(=O)NCc2ccc3c(c2)OCO3)s1,-2.6%,
CCOc1ccccc1C1CC(c2ccccc2)Nc2nc(N)nn21 (stereo not given),,3.98 µM [single pt active] (active)
Cc1nc2ccc(S(=O)(=O)NCC(=O)O)cc2s1,-4.4%,
CCCC1C(c2ccccc2)C(C#N)(C#N)C2(C#N)CC1(N)NC2=O (stereo not given),32%,
CCOC(=O)C1(C(F)(F)F)N=C(N(C)C)OC(N(C)C)=N1,-6.4%,
COc1cc(C2C(C(=O)Nc3ccccc3OC)=C(C)Nc3ncnn32)ccc1O (stereo not given),,3.98 µM [single pt active] (active)
CCOC(=O)Cn1c(N)c(C(=O)OC)sc1=S,-0.1%,
O=c1cc(-c2ccc(O)c(O)c2)oc2cccc(O)c12,-12.2%,
Cc1ccc(SCc2cc(=O)[nH]c(N3CCCCC3)n2)cc1,10.2%,
CC(=O)OC(C(=O)NCCc1ccccc1)c1cccnc1 (stereo not given),-1.8%,
O=C(COc1ccc2oc3c(c2c1)CCCC3)Nc1ccccn1,-0.5%,
C=C(C)Cn1c(SCC(=O)NCc2ccco2)nc2sc3c(c2c1=O)CCC3,82.1%,
CC(C)C[C@@H](CC(=O)N[C@@H](CCC(=O)O)CC(=O)O)NC(=O)[C@@H]1CCCC[C@H]1NC(=O)C[C@@H](NC(=O)C[C@H](Cc1c[nH]c2ccccc12)NC(=O)[C@@H]1CCCC[C@H]1N)C(C)C,150%,
O=C(NCc1ccco1)C1CCCN(S(=O)(=O)c2cccc3nonc23)C1 (stereo not given),0.9%,
COc1ccc(C(=O)N/N=C2/C(=O)c3c(C)cc(C)cc3CC2(C)C)cc1,18.6% [at 5.75 µM],
CC1=C(C(=O)OCc2ccccc2)C(c2ccco2)n2ncnc2N1 (stereo not given),,3.98 µM [single pt active] (active)
c1ccc(-c2cn3cccnc3n2)cc1,-2.6%,
CC(Sc1sc(=S)sc1SC(C)C(=O)O)C(=O)O (stereo not given),0.8%,

SMILES,"activity change, negative = inhibition",Potency
CCOC(=O)c1ccc(-n2c(C)nc3c(cnn3-c3ccccc3C)c2=O)cc1,49.2%,
COCc1cc(C)nc(SCC(=O)Nc2cccc(C)c2)c1C#N,-7.6%,
COc1ccc(CCN(C)CCN2C(=O)c3ccccc3C2=O)cc1OC,9.6%,
CCOc1ccc(N(CC(=O)OC)S(=O)(=O)c2c(C)noc2C)cc1,53.8%,
CCOC(=O)c1sc(=S)n(-c2cccc(OC)c2)c1N,4.7%,
O=C(CN1C(=O)COc2ccccc21)Nc1ccc(F)cc1,,3.98 µM [single pt active] (active)
O=C(Nc1nncs1)c1ccccc1NS(=O)(=O)c1cccs1,-10.1%,
COc1ccc2c(c1)OC(O)(C(F)(F)C(F)F)CC2=O (stereo not given),-0.7%,
COc1cccc(-c2nnc(NC(=O)c3ccc(S(=O)(=O)N(CC(C)C)CC(C)C)cc3)o2)c1,,7.94 µM (active)
O=C(Oc1ccc(-c2nc(-c3ccccn3)no2)cc1)c1ccccc1,0.2%,
COc1ccc(C(CNC(=O)c2cccnc2SC)N2CCOCC2)cc1 (stereo not given),6.6%,
Cn1c(=O)oc2cc(S(=O)(=O)N3CCC(C(=O)Nc4ccc(OC(F)(F)F)cc4)CC3)ccc21,22.4%,
CCOC(=O)N1CCN(C(=O)c2cc3c(ccc4ccccc43)oc2=O)CC1,42.4%,
COc1cccc(NC(=O)Nc2nnc(N3CCCCC3C)s2)c1 (stereo not given),,2.51 µM [single pt active] (active)
COc1ccccc1NC(=O)C1=C(C)Nc2nnnn2C1c1cccc(Br)c1 (stereo not given),12.1%,
COc1ccc2oc(C)c(NC(C)=O)c2c1,-8.6%,
C=CCn1c(C)cc(C(=O)CN2C(=O)c3ccccc3C2=O)c1C,5.1%,
CCOC(=O)c1c(NC(=O)CCC(=O)NCc2ccco2)sc2c1CCCC2,102%,
Cc1ccc(-c2nc(CS(=O)CC(=O)NC3CCCC3)c(C)o2)cc1 (stereo not given),,3.98 µM [single pt active] (active)
CC1(C)CC(=O)C=C(NC2CC(C)(C)NC(C)(C)C2)C1,-7.6%,
Cc1ccc(NC(=O)C2CC(c3ccc(F)cc3)=NO2)cc1 (stereo not given),9.7%,
COc1ccc(Cc2nnc(NC(=O)Cc3cccs3)s2)cc1,,12.6 µM (active)
Cc1ccc(CNC(=O)CCCNC(=O)c2ccc(Cl)cc2)n1C,57.8%,
COc1ccc(C(=O)Nc2nncs2)c(OC)c1,,3.98 µM [single pt active] (active)
O=C(NCc1ccco1)c1nc2ncccn2n1,-4.1%,

SMILES,"activity change, negative = inhibition",Potency
CN1CCN(CCCNC(=O)c2cc3c(=O)oc4ccccc4c3s2)CC1,13.6%,
CC(=O)c1c(O)c(C)c(O)c(Cc2c(O)c3c(c(C(=O)/C=C\c4ccccc4)c2O)OC(C)(C)C=C3)c1O,,12.6 µM (active)
Cc1cc2cc(CN(Cc3cccs3)Cc3nnnn3CC3CCCO3)c(=O)[nH]c2cc1C (stereo not given),117%,
COc1ccc2oc(=O)c(C(=O)N3CCN(c4ccccc4F)CC3)cc2c1,43.1%,
Cc1nc2nc(SCC(=O)NCc3ccco3)nn2c(C)c1Cc1ccccc1,31.6%,
CN1CCN(S(=O)(=O)c2ccc3[nH]cc(C(=O)O)c(=O)c3c2)CC1,-10%,
CCOc1ccc(OCC)c(NC(=O)C2CCN(S(=O)(=O)c3c(C)noc3C)CC2)c1,70.7%,
CCn1c(=O)cc(OCC(=O)NCCCN2CCN(c3cccc(Cl)c3)CC2)c2ccccc21,159%,
CNC(=O)CSc1nnnn1-c1ccc(C)cc1C,-5.2%,
Cc1c2cn[nH]c(=O)c2c(C)n1Cc1ccc(F)cc1,17.3%,
CCn1nnc(NC(=O)c2c(OC)cccc2OC)n1,1%,
O=C(O)c1c(Br)c(Br)c(Br)c(Br)c1C1c2ccc(O)cc2Oc2cc(O)ccc21,,0.158 µM (active)
CCOC(=O)c1ccc(NC(=O)CS(=O)(=O)c2cn(CC)c3ccccc23)cc1,-12.7%,
Cc1ccnc(SCCn2c(N(C)Cc3ccccc3)nc3c2c(=O)n(C)c(=O)n3C)n1,-2.9%,
CCOc1ccccc1C1CC(c2ccc(Cl)cc2)Nc2nc(N)nn21 (stereo not given),95%,
O=C(Cn1c(=S)nc2ccccn21)N1CCc2ccccc2C1,3.2%,
COc1ccc(C2CC(c3ccccc3)Nc3ncnn32)cc1 (stereo not given),,3.98 µM [single pt active] (active)
Oc1ccc2ccccc2c1C=NCc1c(O)ccc2ccccc12,-20.6% [at 5.75 µM],
O=C(CCC(=O)OCC(F)(F)C(F)F)NCc1ccccc1,7.3%,
Cc1noc(C)c1C(=O)NC(C)c1ccc2c(c1)OCO2 (stereo not given),-5.3%,
COc1ncnc2c1N=C1CC(C)(C)CC(N)=C1S2,-11.2%,
COc1ccc(-c2nc(CS(=O)CC(=O)N3CCc4ccccc4C3)c(C)o2)cc1 (stereo not given),91.4%,
Cc1cccc(CSc2nnc(Cn3c(=O)sc4ccccc43)n2C)c1,38.5%,
CC1(C)S[C@@H]2[C@@H](NC(=O)[C@@H](N)c3ccccc3)C(=O)N2[C@H]1C(=O)O,,0.0501 µM (active)
O=C(C1=C(O)C(=O)N(c2ncccn2)C1c1cccs1)c1ccco1 (stereo not given),-10.9%,
